Only some compounds are listed: those with a hit (about 9.5% of all), similar ones and a draw of the others.
RE007 growth inh: less growth of the S. pombe RE007 Vpr strain. Potency, µM (top dose mostly 92.2 µM), hits mostly inhibitors. S. pombe RE007 Vpr strain, BacTiter-Glo ATP luminescence, 24 h. 0.21% of 360,000 active; active = well fitted falling curve with a large enough effect; inconclusive = small, poorly fitted or top-dose-only effect; inactive = no such curve, though single readings can be large or run the other way; also: nearly all actives have a fitted effect of over 50% in size
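Fission yeast RE007 carrying one integrated HIV-1 vpr copy, seeded at OD 0.01 in PMG+AL medium with 23 nL pinned compound. Grown 24 h at 30 degrees; viability read by BacTiter-Glo luminescence after 5 min.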
SARS PLP yeast: inhibitors of SARS-CoV papain-like protease in yeast. S. cerevisiae expressing SARS-CoV PLpro, growth rescue. Potency, µM (highest dose often 32.9 µM), actives largely listed as activators. 0.19% of 330,000 active; also: nearly all actives have a fitted effect of over 55% in size
Pf growth 48h: P. falciparum growth inhibition at 48 hours (one generation); 5.9% of 310,000 active; Potency, µM (highest dose often 28.7 µM), usual class: inhibitors; P. falciparum luciferase growth in erythrocytes, 48 h; active = well fitted inhibition curve with a large enough effect; inconclusive = small, poorly fitted or top-dose-only effect, or another doubt; inactive = no such curve, though single readings can be large or run the other way
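Cell-based growth assay: transgenic P. falciparum expressing firefly luciferase, cultured in red cells within RPMI 1640 containing 0.5% w/v Albumax, 24 mM bicarbonate and gentamycin. A drop in luciferase activity indicates inhibition.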
NS1 inh: blocks influenza NS1 protein function | Potency, µM (doses to about 46.1 µM) | 0.4% of 270,000 active | AID 2326; also: actives are rising curves; nearly all actives have a fitted effect of over 50% in size
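Growth recovery, yeast-based: influenza A NS1 expressed in S. cerevisiae causes slow growth, and suppressors are detected by OD600. The parent strain without NS1 is used as positive control.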
Pf growth 96h: P. falciparum growth inhibition at 96 hour, primary screen for plastid delayed-death inhibitors. Potency, µM (highest dose often 28.7 µM), actives largely listed as inhibitors. P. falciparum luciferase reporter growth, 96 h. AID 504834. 6.9% of 320,000 active; active = well fitted inhibition curve with a large enough effect; inconclusive = small, poorly fitted or top-dose-only effect, or another doubt; inactive = no such curve, though single readings can be large or run the other way
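Plates of compound plus infected erythrocytes (2% hematocrit, 0.05% parasitemia final) incubate 96 hours, 37 C, 5% CO2. Detection reagent added; reduced luminescence from the parasites' luciferase reporter flags inhibition.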
Flu NS1 inh: influenza NS1 function inhibition validation; shares compounds with NS1 inh; influenza NS1 function cell assay, 15-point titration; activity change, negative = inhibition, % at 32.9 µM; 1,400 tested, under 10 active; AID 492980
Large screens that a line does not name were inactive (follow-up assays come after a bar, where shown). Unless noted, calls follow the shape of the full dose curve.

O=C(CCl)N1N=C(c2cccs2)CC1c1ccco1 (stereo not drawn)	Pf growth 48h inconclusive
Cc1ccc(-c2csc(NC(=O)c3cccc([N+](=O)[O-])c3)n2)cc1	NS1 inh 5µM | Flu NS1 inh inactive
O=c1cc(N2CCc3ccccc32)[nH]c(=O)n1-c1ccc(Br)cc1	NS1 inh 6.3µM | Flu NS1 inh inactive
O=C(NC1CCCCC1)c1ccc2snnc2c1	none
CCCc1cc(=O)[nH]c(SCC(=O)CSc2nc(CCC)cc(=O)[nH]2)n1	NS1 inh 8.91µM | Flu NS1 inh inactive
Cc1ccc(-c2cc(C(=O)Nc3sc4c(c3C(=O)NCc3ccco3)CCC4)[nH]n2)c(O)c1	Pf growth 48h inconclusive, NS1 inh inconclusive, Pf growth 96h inconclusive | Flu NS1 inh inactive
CCC1=NN(C(=O)c2ccc(Br)cc2)C(O)(c2ccccc2)C1 (stereo not drawn)	none
Cc1ccc(CCC(=O)NCc2ccccc2)o1	NS1 inh 5.01µM, Pf growth 96h inconclusive | Flu NS1 inh inactive
O=S(=O)(c1ccc2ccccc2c1)N1CCN(C(=S)Nc2ccc(F)cc2)CC1	Pf growth 48h inconclusive, NS1 inh 11µM, Pf growth 96h inconclusive | Flu NS1 inh inactive
O=C(COc1ccc(Cl)cc1Cl)N1CCN(C(=O)c2ccco2)CC1	NS1 inh inconclusive | Flu NS1 inh inactive
COc1ccc(NC(=O)c2nnn(CC(=O)Nc3ccc4c(c3)OCO4)c2N)c(OC)c1	none
CCOC(=O)C1=C(c2ccccc2)NC(SCC(=O)Nc2cccc(C)c2)=C(C#N)C1c1ccco1 (stereo not drawn)	Pf growth 48h 9.3µM, NS1 inh inconclusive | Flu NS1 inh inactive
COc1cc(C(=S)N2CCCC2)cc(OC)c1O	NS1 inh 3.98µM (no result: Pf growth 48h) | Flu NS1 inh inactive
CCCCN(C(=O)c1cc(Cl)nc2ccccc12)c1c(N)n(CCCC)c(=O)[nH]c1=O	Pf growth 48h inconclusive (no result: NS1 inh)
Cn1cccc1C(=O)NC(=O)COC(=O)c1ccc(O)cc1	NS1 inh 10µM (no result: Pf growth 48h) | Flu NS1 inh inactive
CC(=O)N1N=C(c2cccc(NS(=O)(=O)c3ccc(C)cc3)c2)CC1c1ccco1 (stereo not drawn)	Pf growth 48h inconclusive, Pf growth 96h inconclusive
Nc1ccccc1OCCOCCOc1ccccc1N	NS1 inh 5µM, Pf growth 96h inconclusive | Flu NS1 inh inactive
CCOc1ccc(CCN2C(=O)C(=O)N([C@@H](CC(C)C)CN3CCC[C@H]3CN3C(=O)C(=O)NC[C@@H]3Cc3ccccc3)C[C@@H]2Cc2ccc(O)cc2)cc1	none (no result: SARS PLP yeast, Pf growth 48h, NS1 inh, Pf growth 96h)
Cc1ccc(NC(=S)N2CCN(Cc3ccccc3)CC2)c(C)c1	NS1 inh inconclusive, Pf growth 96h inconclusive | Flu NS1 inh inactive
CCN(C[C@H]1N[C@@](CC)(C(=O)OC)[C@H]2C(=O)N(C)C(=O)[C@@H]12)C(=O)c1ccc(C(C)(C)C)cc1	none (no result: Pf growth 48h, NS1 inh, Pf growth 96h)
Cc1ccc(/C=C2\SC(N3CCN(C(c4ccccc4)c4ccccc4)CC3)=NC2=O)o1	Pf growth 48h 5.9µM, NS1 inh 11µM, Pf growth 96h 1.7µM | Flu NS1 inh inconclusive
CN1CCN(c2ccc(-c3cccc(NC(=O)COc4ccc(Cl)cc4Cl)c3)nn2)CC1	none (no result: SARS PLP yeast, NS1 inh)
CC1(c2ccc3c(c2)OCCO3)NC(=O)N(CC(=O)Nc2ccccc2SCC#N)C1=O (stereo not drawn)	Pf growth 48h inconclusive, Pf growth 96h inconclusive (no result: NS1 inh)
O=C(COc1cccc(F)c1)Nc1nc(-c2ccncc2)cs1	Pf growth 48h inconclusive, Pf growth 96h inconclusive (no result: NS1 inh)
CCC1Oc2ccc(C)cc2N(CC(=O)NCCCN2CCCCC2C)C1=O (stereo not drawn)	NS1 inh inconclusive | Flu NS1 inh inactive
COc1ccc(CCNC(=O)COC(=O)Cc2c[nH]c3ccccc23)cc1OC	none (no result: Pf growth 48h, NS1 inh, Pf growth 96h)
Cc1cc(NC(=O)CCC(=O)N(CC(=O)NC2CCCC2)c2cccc(F)c2)no1	NS1 inh inconclusive, Pf growth 96h inconclusive | Flu NS1 inh inactive
O=C(CN1C(=O)C2CC=CCC2C1=O)Nc1ccc(S(=O)(=O)Nc2nccs2)cc1 (stereo not drawn)	none
C=CCCCCCCCCC(=O)OC	none (no result: RE007 growth inh, SARS PLP yeast, NS1 inh)
O=C1NC(=Nc2ccccc2)S/C1=C\C=C\c1ccco1	Pf growth 48h inconclusive, NS1 inh 4.47µM, Pf growth 96h inconclusive | Flu NS1 inh inconclusive
O=C(Cn1c2c(sc1=O)C1c3ccccc3OCC1CS2)Nc1ccc(Cl)c(Cl)c1 (stereo not drawn)	NS1 inh 20µM | Flu NS1 inh inactive

Source: PubChem BioAssay
